Measured values taken from PubChem BioAssay.
Unmarked numbers belong to inactive results. Where a call stands in place of a potency, no number is given. For some assays here: Potency and affinity values are given separately. Active and inactive are the calls of the source. Unless noted, the rule behind the calls is not given here.

Columns and labels:
[1] = antimalarial activity against Dd2 strain (AID 2302;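 active = growth inhibition above 50% at the single 2 µM test dose, taken to imply half-maximal potency below 2 µM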); details: P. falciparum Dd2 in RBCs, LDH growth readout, 72 h; at 2 µM; active compounds read high
[2] = HepG2 cytotoxicity, primary screen, cytotoxicity control for P. falciparum antimalarial project, cell-based, ATP luminescence (AID 2303;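 active = inhibition above 50%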); details: HepG2 viability, 24-48 h, at 10 µM, active compounds read high
[3] = target: L-lactate dehydrogenase (Plasmodium falciparum (isolate CDC / Honduras)) (UniProt Q27743); assay: PfLDH activity inhibition – cell lysate, 3D7 strain, counter-screen for P. falciparum growth inhibition project (AID 2304); details: P. falciparum 3D7 crude extract, LDH APAD/NBT absorbance; at 2 µM; active compounds read high
Chain of L-lactate dehydrogenase (Plasmodium falciparum (isolate CDC / Honduras)) (Q27743 whole entry, looked up): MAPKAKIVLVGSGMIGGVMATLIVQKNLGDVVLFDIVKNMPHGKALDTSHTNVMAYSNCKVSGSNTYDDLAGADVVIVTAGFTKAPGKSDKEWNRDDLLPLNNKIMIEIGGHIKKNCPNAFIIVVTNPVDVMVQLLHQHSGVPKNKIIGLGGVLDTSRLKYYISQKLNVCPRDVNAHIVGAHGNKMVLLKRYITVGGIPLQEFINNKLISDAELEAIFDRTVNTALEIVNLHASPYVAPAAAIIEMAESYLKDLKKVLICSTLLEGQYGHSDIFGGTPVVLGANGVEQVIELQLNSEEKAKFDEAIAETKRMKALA

[4] = inhibition of 3D7 malaria parasite growth – strain 3D7 (AID 2306); details: P. falciparum 3D7 erythrocytic growth, LDH absorbance, 72 h; at 2 µM; active compounds read high
[5] = target: Calcium-dependent protein kinase 1 (Plasmodium falciparum (isolate 3D7)) (UniProt P62344); assay: PfCDPK1 kinase inhibitors, biochemical, TCAMS library (AID 1159585; cut-off not given, nearly all actives have IC50 up to about 0.98 µM;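 note: inhibitors leave more ATP so luminescence rises with inhibition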); details: recombinant PfCDPK1, Kinase-Glo ATP depletion luminescence
Chain of Calcium-dependent protein kinase 1 (Plasmodium falciparum (isolate 3D7)) (P62344 whole entry, looked up): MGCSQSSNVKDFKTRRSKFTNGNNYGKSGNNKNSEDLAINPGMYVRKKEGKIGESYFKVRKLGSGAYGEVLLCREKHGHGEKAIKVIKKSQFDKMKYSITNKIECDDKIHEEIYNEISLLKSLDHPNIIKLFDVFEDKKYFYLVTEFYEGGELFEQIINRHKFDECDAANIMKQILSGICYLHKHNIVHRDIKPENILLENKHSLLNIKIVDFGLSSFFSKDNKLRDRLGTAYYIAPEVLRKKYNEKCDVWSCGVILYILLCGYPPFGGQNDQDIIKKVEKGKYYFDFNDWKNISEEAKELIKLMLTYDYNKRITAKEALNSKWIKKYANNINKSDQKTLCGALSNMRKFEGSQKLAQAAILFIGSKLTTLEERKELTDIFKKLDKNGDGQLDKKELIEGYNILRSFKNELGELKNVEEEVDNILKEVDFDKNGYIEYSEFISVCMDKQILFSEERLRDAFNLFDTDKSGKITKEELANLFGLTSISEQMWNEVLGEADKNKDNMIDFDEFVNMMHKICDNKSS

[6] = target: Plasmodium falciparum protein kinase 6 (PK6, PF3D7_1337100) (UniProt Q8IDW1); assay: PfPK6 kinase inhibitors, biochemical, TCAMS library (AID 1159586); details: recombinant PfPK6, Kinase-Glo ATP depletion luminescence
Chain of Plasmodium falciparum protein kinase 6 (PK6, PF3D7_1337100) (Q8IDW1 1-305): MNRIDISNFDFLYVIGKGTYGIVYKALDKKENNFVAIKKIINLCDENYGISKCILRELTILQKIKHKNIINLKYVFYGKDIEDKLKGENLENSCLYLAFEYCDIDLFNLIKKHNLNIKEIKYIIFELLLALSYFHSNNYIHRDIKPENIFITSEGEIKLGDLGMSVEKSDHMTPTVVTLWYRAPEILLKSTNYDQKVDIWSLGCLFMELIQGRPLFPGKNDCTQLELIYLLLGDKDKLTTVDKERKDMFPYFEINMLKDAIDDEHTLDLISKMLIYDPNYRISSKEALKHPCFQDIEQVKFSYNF

[7] = target: Protein kinase 7 (PK7), Plasmodium falciparum 3D7 (PF3D7_0213400) (UniProt Q7YTF7); assay: inhibition of Plasmodium PK7 catalytic activity – biochemical, TCAMS antimalarial set, Kinase-Glo luminescence (AID 1159587); details: recombinant PfPK7, Kinase-Glo ATP depletion luminescence
Chain of Protein kinase 7 (PK7), Plasmodium falciparum 3D7 (PF3D7_0213400) (Q7YTF7 1-343): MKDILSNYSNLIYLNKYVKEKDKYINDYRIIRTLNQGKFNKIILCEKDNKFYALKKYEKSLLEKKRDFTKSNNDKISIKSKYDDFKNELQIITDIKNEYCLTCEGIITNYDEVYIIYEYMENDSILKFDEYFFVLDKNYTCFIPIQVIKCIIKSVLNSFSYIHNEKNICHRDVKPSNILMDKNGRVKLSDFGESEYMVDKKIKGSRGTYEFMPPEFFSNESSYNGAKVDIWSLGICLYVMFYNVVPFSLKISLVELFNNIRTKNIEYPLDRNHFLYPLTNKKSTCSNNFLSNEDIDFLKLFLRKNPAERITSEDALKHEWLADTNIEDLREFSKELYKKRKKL

[8] = target: Calcium-dependent protein kinase 4 (Plasmodium falciparum (isolate 3D7)) (UniProt Q8IBS5); assay: PfCDPK4 kinase inhibitors, biochemical, TCAMS library (AID 1159588; cut-off not given, nearly all actives have IC50 up to about 0.91 µM); details: recombinant PfCDPK4, Kinase-Glo ATP depletion luminescence
Chain of Calcium-dependent protein kinase 4 (Plasmodium falciparum (isolate 3D7)) (Q8IBS5 whole entry, looked up): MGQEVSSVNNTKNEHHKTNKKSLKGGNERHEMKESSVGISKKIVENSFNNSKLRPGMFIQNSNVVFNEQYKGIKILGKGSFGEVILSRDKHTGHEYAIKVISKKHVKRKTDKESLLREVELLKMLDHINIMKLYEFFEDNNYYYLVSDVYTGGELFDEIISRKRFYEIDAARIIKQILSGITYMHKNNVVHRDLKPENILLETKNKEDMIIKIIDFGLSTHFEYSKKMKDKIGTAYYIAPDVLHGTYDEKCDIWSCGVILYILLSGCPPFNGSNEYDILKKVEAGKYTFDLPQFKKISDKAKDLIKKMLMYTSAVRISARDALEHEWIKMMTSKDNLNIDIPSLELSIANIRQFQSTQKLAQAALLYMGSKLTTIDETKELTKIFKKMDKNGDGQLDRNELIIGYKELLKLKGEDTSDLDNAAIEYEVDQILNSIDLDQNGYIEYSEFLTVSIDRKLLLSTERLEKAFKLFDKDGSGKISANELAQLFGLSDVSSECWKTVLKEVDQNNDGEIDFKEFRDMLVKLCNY

| Compound | growth inhibition [1] | inhibition [2] | inhibition [3] [%] | growth inhibition [4] | outcome [5] | outcome [6] | outcome [7] | outcome [8] |
| --- | --- | --- | --- | --- | --- | --- | --- | --- |
| Cc1[nH]cnc1-c1cccc(NC(=O)c2cc3ccccc3s2)c1 | 48% | 5% | -5 | 99% (active) | inactive | inactive | inactive | inactive |
| CC(C)(C)c1ccc(CNCC(C)(C)c2nc(-c3ccc(Cl)c(O)c3)c(-c3ccnc(N)n3)[nH]2)cc1 | 54% (active) | 28% | -7 | 100% (active) | inactive | inactive | inactive | inactive |
| Cc1cc(N[C@@H](CC(C)C)C(=O)NCCOc2ccccc2)nc(NCCc2ccccc2)n1 | 29% | 13% | -1 | 94% (active) | inactive | inactive | inactive | inactive |
| Cc1ccc(Cn2ncc(N3CCNCC3)c(Cl)c2=O)cc1NC(=O)Nc1ccc(-c2ccccc2)cc1 | 30% | 56% (active) | 6 | 90% (active) | inactive | inactive | inactive | inactive |
| Cc1ccccc1N1CCN(c2ccc(C(=O)Nc3ccccc3)cc2)CC1 | 91% (active) | 22% | -2 | 89% (active) | inactive | inactive | inactive | inactive |
| Cc1nc(-c2cccc(NC(C)C(=O)Nc3cc(C(F)(F)F)ccc3N3CCOCC3)c2)cs1 (stereo unspecified) | 97% (active) | 3% | -2 | 82% (active) | inactive | inactive | inactive | inactive |
| Cc1noc(-c2ccc3c(c2)CCN(CCC2CCC(NC(=O)/C=C/c4ccc(F)cc4)CC2)CC3)n1 (stereo unspecified) | 39% | 44% | 3 | 91% (active) | inactive | inactive | inactive | inactive |
| CCN1CCN(C(=O)NC(C(=O)N2CCCC(COc3ccc(Cc4ccccc4)cc3)C2)c2cccs2)C(=O)C1=O (stereo unspecified) | 87% (active) | 12% | -6 | 95% (active) | inactive | inactive | inactive | inactive |
| Oc1ccc(Cc2cc(Oc3c(I)cc(CCc4ncc[nH]4)cc3I)ccc2O)cc1 | 32% | 10% | -3 | 101% (active) | inactive | inactive | inactive | inactive |
| CCOC(=O)C(C(=O)OCC)c1nc(C)ns1 | -3% | 10% | -3 | 99% (active) | inactive | inactive | inactive | inactive |
| O=C(CC1CCCCC1)NCC(NCCCNc1cc(=O)c2ccccc2[nH]1)c1cc(Br)cc(Br)c1 (stereo unspecified) | 52% (active) | 8% | 0 | 95% (active) | inactive | inactive | inactive | inactive |
| CC(C)(C)C(=O)Nc1c(-c2cc(=O)oc3cc4c(cc23)CCC4)oc2ccccc12 | 100% (active) | -5% | 3 | 101% (active) | inactive | inactive | inactive | inactive |
| Cc1cnc(NCCc2ccc(F)cc2)nc1NCCC(=O)Nc1ccccc1 | 17% | 3% | 6 | 89% (active) | inactive | inactive | inactive | inactive |
| OCc1ccc(-c2cncc(Nc3ccc(F)c(Cl)c3)c2)cc1 | 99% (active) | 2% | -2 | 92% (active) | inactive | inactive | inactive | inactive |
| COc1ccccc1CCNc1nc(C)cc(N[C@@H](Cc2ccccc2)C(=O)NCc2cccs2)n1 | 73% (active) | 18% | 1 | 100% (active) | inactive | inactive | inactive | inactive |
| CC(C)Oc1ccc(C=CC(=O)Nc2noc3ccccc23)cc1 | 95% (active) | 2% | 4 | 96% (active) | inactive | inactive | inactive | inactive |
| OC(CNc1ccnc(Nc2ccccc2)n1)c1ccc(C(F)(F)F)cc1 (stereo unspecified) | 39% | 3% | -2 | 101% (active) | inactive | inactive | inactive | inactive |
| Cc1ccc(Cc2c(C)nc3nc(N)nc(N)c3c2C)cc1 | 1% | 60% (active) | 5 | 93% (active) | inactive | inactive | inactive | inactive |
| CCCc1ccc(C2CCN(CCCCNC(=O)c3ccc(NC(=O)c4ccc(Cl)cc4)cc3)CC2)cc1 | 100% (active) | 39% | 1 | 100% (active) | inactive | inactive | inactive | inactive |

| Compound | growth inhibition [1] | inhibition [2] | inhibition [3] [%] | growth inhibition [4] | outcome [5] | outcome [6] | outcome [7] | outcome [8] |
| --- | --- | --- | --- | --- | --- | --- | --- | --- |
| O=c1cc(NCCCNCc2csc(Br)c2Sc2ccc(Cl)cc2)[nH]c2ccccc12 | 83% (active) | 5% | 7 | 95% (active) | inactive | inactive | inactive | inactive |
| c1nc2nc3c(c(Nc4ccc5c(c4)CCC5)n2n1)CCC3 | 70% (active) | -1% | -5 | 87% (active) | inactive | inactive | inactive | inactive |
| O=C(NCC1CCN(CC2CCCCC2)C1)c1cc(-c2cccc(C(F)(F)F)c2)cs1 (stereo unspecified) | 21% | 47% | -3 | 96% (active) | inactive | inactive | inactive | inactive |
| CC(C)Cc1nc2nc(N)nc(N)c2cc1C(C)C | 3% | 67% (active) | 4 | 96% (active) | inactive | inactive | inactive | inactive |
| O=C(Nc1ccc(F)cc1)NC1CCN(c2ccnc3cc(Cl)ccc23)CC1 | 57% (active) | 10% | 0 | 97% (active) | inactive | inactive | inactive | inactive |
| COc1ccccc1C(=O)C1CCCN(C(=O)c2ccccc2C(F)(F)F)C1 (stereo unspecified) | 84% (active) | -9% | -4 | 91% (active) | inactive | inactive | inactive | inactive |
| CC(O)C1CCCCN1C(=O)c1ccc(-c2ccc(-c3nc4ccc(F)cc4[nH]3)cc2)cc1 (stereo unspecified) | 99% (active) | 43% | -3 | 101% (active) | inactive | inactive | inactive | inactive |
| CCn1cnc2c(N3CCCC3=O)cc(C(=O)N[C@@H](Cc3ccccc3)[C@H](O)CNC3CCCCC3)cc21 | 94% (active) | -2% | -5 | 98% (active) | inactive | inactive | inactive | inactive |
| CN(C)c1ccc(-c2csc(C(=O)NCC3CCN(CC4CCCCC4)C3)c2)cc1 (stereo unspecified) | 28% | 35% | 1 | 86% (active) | inactive | inactive | inactive | inactive |
| CC(C)CCN1CCCN(Cc2ccc(C(=O)NCc3ccc(Cl)cc3)cc2)CC1 | -4% | 16% | 1 | 84% (active) | inactive | inactive | inactive | inactive |
| CCOC(=O)C1CCN(CCCNC(=O)/C(=C/C=C/c2cc3cc(Cl)c(Cl)cc3[nH]2)OC)CC1 | 78% (active) | 23% | -6 | 87% (active) | inactive | inactive | inactive | inactive |
| Cc1ccc(Cc2cnc(CN3CCCCC3)c(O)c2)cc1 | 75% (active) | 4% | 1 | 93% (active) | inactive | inactive | inactive | inactive |
| COc1cc(Cl)c(C)cc1N(Cc1ccccc1-c1ccccc1)S(=O)(=O)c1ccc(C(F)(F)F)cc1 | 62% (active) | 23% | -2 | 90% (active) | inactive | inactive | inactive | inactive |
| CCOc1cc(C(=O)N[C@@H](Cc2ccccc2)[C@H](O)CNCc2cccc(OC)c2)cc(N2CCCCS2(=O)=O)c1 | 94% (active) | 3% | 3 | 97% (active) | inactive | inactive | inactive | inactive |
| Cc1cc(NCCC(=O)NCCOc2ccccc2)nc(NCCOc2ccccc2)n1 | 20% | 8% | 0 | 92% (active) | inactive | inactive | inactive | inactive |
| O=C(/C=C/c1cccc(Cl)c1)NCCCCCN1CCC(c2c[nH]c3ccccc23)CC1 | 17% | 46% | -2 | 89% (active) | inactive | inactive | inactive | inactive |
| CCN(CC)CCN(Cc1ccc(-c2ccc(C(F)(F)F)cc2)cc1)C(=O)Cn1c(CCc2cc(F)c(F)c(F)c2)nc(=O)c2ccccc21 | 70% (active) | 31% | -4 | 101% (active) | inactive | inactive | inactive | inactive |
| CCCC1(NC[C@@H](O)[C@H](Cc2ccccc2)NC(=O)c2cc(NCC)cc(N3CCCCS3(=O)=O)c2)CCCCC1 | 98% (active) | 4% | -4 | 101% (active) | inactive | inactive | inactive | inactive |
